Data on 15 compounds can be found in PubChem BioAssay (NCATS).

Unmarked numbers belong to inactive results. Inconclusive results are not listed. Active and inactive are the calls of the source. Unless noted, calls follow the shape of the dose curve; as a rule, active = well fitted curve in the direction sought with a large enough effect; inconclusive = small, poorly fitted or top-dose-only effect, or another doubt; inactive = no such curve, though single readings can be large; an effect the other way counts as inactive or inconclusive.

Experiment [1] can be described thus: Cellular Toxicity (caspase-3) H-4-II-E (AID 663).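 Also: cells exposed to compound for 16 hr before readout; 0% = DMSO basal and 100% = 100 µM tamoxifen.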 In outline:
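Caspase 3/7 activation measured in H-4-II-E cells in complete culture medium after 16 hr treatment at 37 °C, using luciferase-coupled substrate readout; AC50 values come from Hill-equation fits of normalized concentration-response data.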

A short description of experiment [2]: Cellular Toxicity (caspase-3) Hek293 (AID 664).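 Also: cells exposed to compound for 16 h at 37 °C before readout.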 Put shortly:
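Luminescent Caspase-Glo 3/7 readout (aminoluciferin release) in HEK293 cells after 16 h compound treatment, 37 °C. Normalization: DMSO = basal, 100 uM tamoxifen = 100% stimulation. Concentration-response fitted with standard Hill equation for AC50.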

Experiment [3] can be described thus: Cellular Toxicity (caspase-3) N2a (AID 665).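 Also: compound exposure lasted 16 h at 37 °C before readout.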 In outline: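 Luminescent Caspase-Glo 3/7 readout in N2a mouse neuroblastoma cells after 16 h compound exposure at 37 °C. Signal scaled to DMSO (basal) and 10 uM staurosporine (100%). Concentration-response fitted with Hill equation for AC50.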
Experiment [4] is described as follows: Cellular Toxicity (caspase-3) NIH 3T3 (AID 666).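 Also: 0% = DMSO basal and 100% = 100 µM tamoxifen stimulation.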 Put shortly: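 NIH 3T3, 1000 cells/well, 5 hr settle then 16 hr compound at 37°C; Caspase-Glo 3/7, 20 min RT, luminescence. DMSO = basal, 100 uM tamoxifen = 100%. Hill-equation AC50, qHTS.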
A short description of experiment [5]: Cellular Toxicity (caspase-3) Renal Proximal Tubule (AID 667).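 Also: cells exposed to compound for 16 hours at 37 °C before detection; 0% = DMSO basal and 100% = 10 µM staurosporine.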 Put shortly: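 Caspase-Glo 3/7 read-out, rat primary kidney proximal tubule cells. Compound exposure 16 h, 37 °C; detection after 1 h at RT. Activity scaled to DMSO and 10 uM staurosporine.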
The target in experiment [6] is Cytochrome P450 3A4 (Homo sapiens) (UniProt P08684). In words: qHTS Assay for Inhibitors and Substrates of Cytochrome P450 3A4 (AID 884). Also: series mostly up to about 57 µM; % is scaled to controls: 0 for no effect and ±100 for the full control effect; nearly all actives have a fitted effect of over 50% in size. Put shortly:
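Luminescent readout of luciferin produced by CYP3A4 (20 nM) dealkylation of Luciferin-PPXE, 25 uM (its KM). NADPH-driven reaction ran 60 min at RT after 10 min compound preincubation; data scaled to 57 uM ketoconazole as 100% inhibition.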

Experiment [7] can be described thus: Cell Viability - LYMP2-001 (AID 921).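 Also: series mostly up to about 92 µM; cells exposed to compound for 24 h at 37 °C; 0% = DMSO only and full inhibition = tetraoctylammonium bromide control wells; nearly all actives have a fitted effect of over 70% in size.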 In outline: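 A lymphoblastoid cell line of human origin was treated with library compounds across a concentration series for 24 hours, and viable cell number was estimated from ATP-driven luciferase light output. Hill modeling gave AC50.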
Experiment [8] can be described thus: MultiTox-Fluor Cytotoxicity Assay - LYMP1-001 - Dead Cells (AID 946). Put shortly: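 Cytotoxicity as increased dead-cell protease fluorescence (bis-AAF-R110, 485/520 nm), read 60 min after MultiTox-Fluor reagent. Human lymphoblastoid line exposed 16 h; Hill-fitted AC50, with DMSO as 0% and 15 uM tetraoctylammonium bromide as 100%.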
Experiment [9] addresses Guanine nucleotide-binding protein G(i) subunit alpha-1 (Homo sapiens) (UniProt P63096). In words: qHTS Assay for Inhibitors of RGS12 GoLoco Motif Activity (Green Fluorophore) (AID 879).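 Also: 0% = labeled peptide with Gαi1 and full inhibition = labeled peptide alone without protein; negative values mean loss of peptide binding seen as reduced polarization.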 Put shortly:
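A drop in FITC polarization marked displacement of the FITC-tagged RGS12 GoLoco peptide (10 nM) from Gαi1 (50 nM). Compounds were incubated 10 min at room temperature in Tris pH 7.5 buffer containing 150 mM NaCl, 0.1 mM GDP and 0.05% NP40; unlabeled peptide titration served as control.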

The target of experiment [10] is Cytochrome P450 3A4 (Homo sapiens) (UniProt P08684). Briefly: qHTS Assay for Activators of Cytochrome P450 3A4 (AID 885). Also: nearly all actives have a fitted effect of over 65% in size. In outline:
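Luminescent readout of luciferin formed from 25 uM Luciferin-PPXE (KM level) by 20 nM CYP3A4 in 200 mM KPO4, with 60 min NADPH-driven reaction at room temperature after 10 min compound exposure. Ketoconazole (57 uM) defined 100% inhibition.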

A short description of experiment [11]: qHTS Assay for Identification of Small Molecule Agonists for Thrombopoietin (TPO) Signaling Pathway (AID 917). Also: % is scaled to controls: 0 for no effect and ±100 for the full control effect. Put shortly:
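Human TPO receptor–transfected Ba/F3 cells (murine, IL-3-dependent) in IL-3-deficient medium; compounds plus TPO at EC50, 26 pM final; 24 hrs, 37 C; GpIIb-luciferase luminescence after 10 min RT detection.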

Experiment [12] has as its target Muscarinic acetylcholine receptor M1 (Rattus norvegicus) (UniProt P08482). In words: qHTS Assay for Antagonists of Acetylcholine Muscarinic M1 Receptor: Kinetic Measurement of Intracellular Calcium Response (AID 943).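 Also: Fluo-4 calcium signal as peak divided by basal fluorescence over 4 min; series mostly up to about 35 µM; nearly all actives have a fitted effect of over 75% in size.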 In outline:
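Read-out: peak over basal Fluo-4 fluorescence, kinetic at 1 Hz for 4 min after EC80 carbachol (100 nM final). Rat M1-CHO cells, dye loaded 1 h at 37C, compound added 10 min before agonist.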

The target is the same in experiment [13]. Briefly: qHTS Assay for Antagonists of Acetylcholine Muscarinic M1 Receptor: Measurement of IP-One Response (AID 944). Also: nearly all actives have a fitted effect of over 75% in size. Put shortly:
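Read-out: HTRF competition between d2-IP1 and Eu-cryptate anti-IP1 antibody, emission 620 and 665 nm. Stimulus was carbachol, EC80 (200 nM), for 30 min in M1-CHO cells (rat receptor), after 10 min compound pre-treatment.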

Experiment [14] concerns the target Pyruvate kinase (Leishmania mexicana) (UniProt Q27686). Briefly: qHTS Validation Assay for Inhibitors of Leishmania Mexicana Pyruvate Kinase (AID 945).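 Also: 0% = DMSO only neutral control wells.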 In outline:
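qHTS eight-point titrations against 0.2 nM LmPYK (E451W) in imidazole buffer pH 7.2 with 0.5 mM PEP, 0.1 mM ADP; 1 h, room temperature. Readout: PKLight luminescence, normalized to neutral DMSO wells.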

Experiment [15] has as its target Cytochrome P450 2D6 (Homo sapiens) (UniProt P10635). Briefly: qHTS Assay for Inhibitors and Substrates of Cytochrome P450 2D6 (AID 891).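 Also: luciferin methyl ether substrate demethylated by CYP2D6 with NADPH regeneration; % is scaled to controls: 0 for no effect and ±100 for the full control effect; nearly all actives have a fitted effect of over 60% in size.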 Put shortly: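 Luminescent read-out of luciferin formed by 5 nM human CYP2D6 demethylating 30 uM Luciferin-ME EGE (Km level) over 60 min at room temperature after NADPH regeneration addition. Data normalized to full inhibition by 1.43 uM quinidine.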

For experiment [16], the target named is Cytochrome P450 2C9 (Homo sapiens) (UniProt P11712). In words: qHTS Assay for Inhibitors and Substrates of Cytochrome P450 2C9 (AID 883). Also: nearly all actives have a fitted effect of over 60% in size. Also: potency is read from the fitted curve at half-maximal effect. As to activity change, negative = inhibition: % is scaled to controls: 0 for no effect and ±100 for the full control effect. Put shortly: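 CYP2C9 deoxyluciferin hydroxylation, 37C, 60 min with NADPH regeneration; 10nM enzyme, 100uM Luciferin-H (KM). Glo detection reagent stopped reaction; luminescence normalized to sulphaphenazole (57uM) full inhibition.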

A short description of experiment [17]: qHTS Assay for Identification of Small Molecule Antagonists for NFkB Signaling Pathway (AID 895; active = well fitted inhibition curve with a large enough effect in the signal ratio, with a control signal flat, not every such curve was filed as active; the % refers to the signal ratio; also: % is scaled to controls: 0 for no effect and ±100 for the full control effect). Put shortly:
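NFkB-bla ME-180 cervical carcinoma cells with beta-lactamase reporter under NFkB response element; compounds added, then TNF alpha at 10 pM final (EC50), 5 h at 37 C. LiveBLAzer substrate 2 h, room temperature; emission 460/530 nm at 405 nm excitation.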

Experiment [18] has as its target Cytochrome P450 2C19 (Homo sapiens) (UniProt P33261). In words: qHTS Assay for Inhibitors and Substrates of Cytochrome P450 2C19 (AID 899). Also: % is scaled to controls: 0 for no effect and ±100 for the full control effect; nearly all actives have a fitted effect of over 60% in size. Put shortly: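 In 50mM KPO4, the reaction held 5nM enzyme and KM-level (10uM) Luciferin-H EGE; it ran 60 min at 37C after NADPH regeneration and a 10 min compound preincubation. Luminescence values were scaled to 57uM ketoconazole as complete inhibition.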

Experiment [19] can be described thus: Confirmation and Secondary Assay for Modulators of Hemoglobin Beta Chain Splicing at IVS2 654 locus (AID 910).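 Also: per-well total GFP intensity by laser scanning cytometry after 2-day treatment; % of control where 0% means no effect.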 Put shortly: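 HeLa cells stably carrying EGFP interrupted by mutant beta-globin IVS2-654 intron (CMV-driven) were treated with compound for 2 days at 37C; corrected splicing was scored as total peak GFP intensity per well (488 nm excitation, 500-520 nm emission).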

The nature of experiment [20]: Confirmation and Secondary Assay for Modulators of Hemoglobin Beta Chain Splicing at IVS2 705 locus (AID 930).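 Also: HeLa cells stably expressing the EGFP-705 splicing reporter; GFP fluorescence per well restored by corrected splicing of the IVS2-705 intron in EGFP; series mostly up to about 46 µM; % of control where 0% means no effect.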 In outline:
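First, HeLa EGFP-705 cells are seeded at 500/well in Optimem with 2% FCS and left overnight. Next, compound or DMSO is added for 2 days. Finally wells are laser-scanned and total peak GFP intensity scored.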

Sequence of Cytochrome P450 3A4 (Homo sapiens) (P08684 whole entry, looked up): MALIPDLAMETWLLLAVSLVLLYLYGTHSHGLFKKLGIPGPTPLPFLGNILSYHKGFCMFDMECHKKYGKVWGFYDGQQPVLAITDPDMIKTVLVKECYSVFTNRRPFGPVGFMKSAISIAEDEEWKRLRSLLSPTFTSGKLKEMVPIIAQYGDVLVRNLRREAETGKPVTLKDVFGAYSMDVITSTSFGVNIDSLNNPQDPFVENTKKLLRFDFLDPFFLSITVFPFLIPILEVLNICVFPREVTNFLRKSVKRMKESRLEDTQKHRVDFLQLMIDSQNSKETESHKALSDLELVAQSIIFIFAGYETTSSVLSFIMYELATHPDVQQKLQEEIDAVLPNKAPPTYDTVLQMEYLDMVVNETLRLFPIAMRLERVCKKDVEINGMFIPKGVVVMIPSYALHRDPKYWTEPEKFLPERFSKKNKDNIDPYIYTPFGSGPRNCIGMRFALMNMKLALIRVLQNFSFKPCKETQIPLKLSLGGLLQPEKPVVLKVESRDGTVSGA
Sequence of Muscarinic acetylcholine receptor M1 (Rattus norvegicus) (P08482 whole entry, looked up): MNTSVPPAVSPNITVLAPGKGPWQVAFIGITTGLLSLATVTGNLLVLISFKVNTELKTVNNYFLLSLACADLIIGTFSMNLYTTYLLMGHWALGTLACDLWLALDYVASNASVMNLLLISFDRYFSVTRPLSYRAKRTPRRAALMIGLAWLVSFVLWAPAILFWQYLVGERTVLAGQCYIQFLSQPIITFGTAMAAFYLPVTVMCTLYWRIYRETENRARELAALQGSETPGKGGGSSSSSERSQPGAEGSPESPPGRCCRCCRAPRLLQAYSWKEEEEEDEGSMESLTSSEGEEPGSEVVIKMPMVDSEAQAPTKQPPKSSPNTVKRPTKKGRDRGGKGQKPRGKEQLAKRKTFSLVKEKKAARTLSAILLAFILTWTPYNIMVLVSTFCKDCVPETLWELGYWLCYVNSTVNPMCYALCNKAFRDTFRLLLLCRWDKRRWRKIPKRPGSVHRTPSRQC
Sequence of Cytochrome P450 2D6 (Homo sapiens) (P10635 whole entry, looked up): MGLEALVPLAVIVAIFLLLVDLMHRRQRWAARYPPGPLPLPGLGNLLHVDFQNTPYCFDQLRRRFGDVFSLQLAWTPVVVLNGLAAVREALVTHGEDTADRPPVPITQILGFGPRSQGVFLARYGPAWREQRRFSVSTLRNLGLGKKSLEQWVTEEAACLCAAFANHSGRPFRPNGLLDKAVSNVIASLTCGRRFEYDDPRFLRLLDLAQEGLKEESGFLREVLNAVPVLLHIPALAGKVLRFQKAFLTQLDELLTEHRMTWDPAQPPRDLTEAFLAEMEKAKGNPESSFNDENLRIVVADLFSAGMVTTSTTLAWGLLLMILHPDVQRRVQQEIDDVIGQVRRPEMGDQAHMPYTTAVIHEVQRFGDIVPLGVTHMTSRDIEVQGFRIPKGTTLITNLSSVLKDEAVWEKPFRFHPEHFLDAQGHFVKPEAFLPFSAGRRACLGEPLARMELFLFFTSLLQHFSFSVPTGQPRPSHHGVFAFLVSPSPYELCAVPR
Sequence of Pyruvate kinase (Leishmania mexicana) (Q27686 2-499 E452W): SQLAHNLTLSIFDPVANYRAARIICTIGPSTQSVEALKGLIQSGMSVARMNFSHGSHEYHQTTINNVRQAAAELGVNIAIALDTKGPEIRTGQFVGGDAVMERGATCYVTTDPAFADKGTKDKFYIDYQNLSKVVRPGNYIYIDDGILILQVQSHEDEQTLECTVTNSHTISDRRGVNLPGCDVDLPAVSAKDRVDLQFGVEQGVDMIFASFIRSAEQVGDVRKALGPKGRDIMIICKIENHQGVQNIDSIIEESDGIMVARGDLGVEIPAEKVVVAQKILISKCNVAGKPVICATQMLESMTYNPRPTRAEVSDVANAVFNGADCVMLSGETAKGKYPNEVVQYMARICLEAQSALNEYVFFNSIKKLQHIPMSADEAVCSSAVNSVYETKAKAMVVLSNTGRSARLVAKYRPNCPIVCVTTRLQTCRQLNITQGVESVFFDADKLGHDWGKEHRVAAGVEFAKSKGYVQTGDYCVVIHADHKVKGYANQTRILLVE
Sequence of Cytochrome P450 2C19 (Homo sapiens) (P33261 whole entry, looked up): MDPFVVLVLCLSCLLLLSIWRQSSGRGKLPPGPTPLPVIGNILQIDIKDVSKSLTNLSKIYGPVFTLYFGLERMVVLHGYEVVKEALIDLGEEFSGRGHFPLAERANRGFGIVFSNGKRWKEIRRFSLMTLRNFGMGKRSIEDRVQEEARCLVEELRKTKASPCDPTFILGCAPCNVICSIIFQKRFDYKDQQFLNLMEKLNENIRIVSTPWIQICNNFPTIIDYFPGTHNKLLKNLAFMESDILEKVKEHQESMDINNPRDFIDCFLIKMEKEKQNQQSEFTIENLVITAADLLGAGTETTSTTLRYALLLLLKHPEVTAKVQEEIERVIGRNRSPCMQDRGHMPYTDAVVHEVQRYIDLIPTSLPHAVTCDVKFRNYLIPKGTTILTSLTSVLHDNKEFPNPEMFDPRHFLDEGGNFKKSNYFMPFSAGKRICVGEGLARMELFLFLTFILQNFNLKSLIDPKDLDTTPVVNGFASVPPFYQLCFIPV
Sequence of Cytochrome P450 2C9 (Homo sapiens) (P11712 whole entry, looked up): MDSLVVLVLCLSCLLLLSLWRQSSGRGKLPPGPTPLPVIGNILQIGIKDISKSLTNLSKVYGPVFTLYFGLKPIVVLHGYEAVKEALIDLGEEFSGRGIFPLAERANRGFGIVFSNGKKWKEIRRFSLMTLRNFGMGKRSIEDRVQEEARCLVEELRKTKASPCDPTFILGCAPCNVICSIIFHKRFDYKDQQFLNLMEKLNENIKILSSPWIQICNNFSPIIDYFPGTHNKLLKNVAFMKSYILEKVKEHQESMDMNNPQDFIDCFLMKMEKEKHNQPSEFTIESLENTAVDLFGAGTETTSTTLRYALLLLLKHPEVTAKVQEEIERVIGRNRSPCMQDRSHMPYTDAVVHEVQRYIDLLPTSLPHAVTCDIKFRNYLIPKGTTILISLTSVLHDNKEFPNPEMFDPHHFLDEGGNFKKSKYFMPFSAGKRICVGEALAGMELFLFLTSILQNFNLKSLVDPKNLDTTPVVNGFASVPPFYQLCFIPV
Sequence of Guanine nucleotide-binding protein G(i) subunit alpha-1 (Homo sapiens) (P63096 whole entry, looked up): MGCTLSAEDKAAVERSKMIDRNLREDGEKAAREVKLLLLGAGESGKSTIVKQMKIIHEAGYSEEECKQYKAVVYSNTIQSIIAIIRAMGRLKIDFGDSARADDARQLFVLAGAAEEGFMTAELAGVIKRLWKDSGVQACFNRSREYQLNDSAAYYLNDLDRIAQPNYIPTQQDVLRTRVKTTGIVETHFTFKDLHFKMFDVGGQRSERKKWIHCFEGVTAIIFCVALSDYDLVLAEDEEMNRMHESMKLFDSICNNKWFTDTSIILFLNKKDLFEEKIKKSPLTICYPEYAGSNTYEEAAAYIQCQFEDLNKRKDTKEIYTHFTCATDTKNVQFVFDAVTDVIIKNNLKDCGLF

Take `CCCCCCCCCC(=O)O`: the call in experiment [1], in experiment [2], in experiment [3], in experiment [4], in [5] and in experiment [6] was inactive. For the same compound, the result in experiment [7] and in [8] was inactive.

As for `COC(C)=O`, the call in [1], in experiment [2], in experiment [3], in [4], in experiment [5] and in [6] was inactive. Further, the compound was called inactive in experiment [7] and in experiment [8].

`Cc1ccc(OC[C@H](O)[C@H](C)NC(C)C)c2c1CCC2`: the outcome in [9], in experiment [10], in experiment [11], in experiment [12], in experiment [13] and in experiment [14] was inactive.

Consider `COc1ccc2[nH]c(=O)c3c(c2c1)OC(C)(C)C=C3`, for which the compound was classed as inactive in experiment [6] and in experiment [15].

In the case of `NCCCC(=O)O`, the call in experiment [9], in experiment [6], in experiment [15], in [17], in [18] and in [19] was inactive. For the same compound, the compound was classed as inactive in [11], in [20], in [12], in [13] and in experiment [14]. Further, the Potency result in experiment [16] is “inactive”.

On to `O=C(O)CC(O)(CC(=O)O)C(=O)O`, for which the compound was called inactive in [1], in experiment [2], in [3], in experiment [4], in experiment [5] and in experiment [6]. The result in [19], in experiment [7], in [20] and in [8] was inactive.

Consider `C=Cc1ccccc1`, for which the compound was classed as inactive in experiment [1], in experiment [2], in experiment [3], in experiment [4], in experiment [5] and in experiment [6]. Further, the result in experiment [7] and in experiment [8] was inactive.

`CCCCCCCCCCCCCCCC(=O)OC/C=C(C)/C=C/C=C(C)/C=C/C1=C(C)CCCC1(C)C`: the outcome in [6], in experiment [19] and in [20] was inactive.

Regarding `CN(C)Cc1ccccc1`, the outcome in experiment [1], in experiment [2], in experiment [3], in experiment [4], in experiment [5] and in experiment [6] was inactive. For the same compound, the outcome in [7] and in experiment [8] was inactive.

Turning to `O=C(O)c1cc2ccccc2c(Cc2c(O)c(C(=O)O)cc3ccccc23)c1O`, the activity change, negative = inhibition in experiment [16] is -15.3% [at 11.4 µM]; in experiment [15], 6.29% [at 11.4 µM]. Moreover, the activity, negative = inhibition in [18] is 1.36% [at 11.4 µM].

Consider `CN[C@H]1CC[C@@H](c2ccc(Cl)c(Cl)c2)c2ccccc21`, for which the result in experiment [10] and in experiment [14] was inactive.

For `COC1=CC(=O)C[C@@H](C)[C@@]12Oc1c(Cl)c(OC)cc(OC)c1C2=O`, the Potency result in experiment [16] is “inactive”. In addition, the compound was classed as inactive in [15] and in [18].

As for `CN(C)CCCn1cc(C2=C(c3c[nH]c4ccccc34)C(=O)NC2=O)c2ccccc21`, in experiment [10], the compound was called inactive.

As for `C1CNCCN1`, the compound was called inactive in [6], in experiment [19] and in experiment [20].

Consider `CC(=O)C1=C(O)C=C2Oc3c(C(C)=O)c(O)c(C)c(O)c3[C@]2(C)C1=O`, for which, in experiment [16], the Potency was 6.3 nM (active). In addition, the compound was called inactive in experiment [10] and in experiment [15].
